Shown are actives, neighbours in structure and some others; about 0.92% of the full set was active somewhere.
TDP1 block: blocks human tyrosyl-DNA phosphodiesterase 1. Q9NUW8. recombinant TDP1, AlphaScreen DNA substrate cleavage. Potency, µM (top dose mostly 130 µM), inactives show at the highest dose activity change, negative = inhibition, hits mostly inhibitors. 350,000 compounds, 0.28% hits. AID 485290; also: nearly all actives have a fitted effect of over 40% in size
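E. coli-derived human Tdp1, 1 nM final. Cpd preinc 15 min RT; substrate 15 nM final, 5 min RT; AS bead mix 10 ug/ml final, 10 min RT. Signal loss = tyrosine-FITC cleavage. No-enzyme wells = max signal.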
BLM helicase inh: inhibitors of human Bloom syndrome helicase BLM. P54132. recombinant BLM DNA unwinding, fluorescence dequenching. AID 2528. Potency, µM (series often up to 56.1 µM), for inactives: at the top dose activity change, negative = inhibition, usual class: inhibitors. 350,000 compounds, 0.2% hits;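 also: plate controls were vehicle for no effect and no enzyme for full effect; nearly all actives have a fitted effect of over 35% in size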
APE1 inh-1: blocks human APE1 abasic DNA cleavage; Potency, µM (titrated, usually from 65.8 µM), without a hit: top-dose activity change, negative = inhibition, hits mostly inhibitors; recombinant APE1, TAMRA/BHQ-2 abasic DNA cleavage fluorescence; AID 2517; P27695; 350,000 compounds, 0.35% hits;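 also: plate controls were vehicle for no effect and reference inhibitor for full effect; nearly all actives have a fitted effect of over 55% in size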
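APE1 at 0.75 nM preincubated 15 min at room temperature with compound. Reaction then started with 50 nM double-stranded THF-abasic substrate labelled with TAMRA/BHQ-2, and 525/598 nm fluorescence read kinetically. Activity taken as third-minus-first read difference, normalized to DMSO and NSC13755 controls.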
RECQ1 inh: RECQ1 (human) helicase inhibition; Potency, µM (highest dose often 57.3 µM), without a hit: at the highest dose activity, negative = inhibition, actives largely listed as inhibitors; RECQ1 DNA unwinding, red fluorescence kinetic read; 240,000 compounds, 0.54% hits;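 also: plate controls were vehicle for no effect and no enzyme for full effect; nearly all actives have a fitted effect of over 30% in size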
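RECQ1T1 50 nM; forked duplex (20 bp + 30-nt ss tails) 200 nM, ATP 2 mM final; pH 8.0, 2 mM MgCl2, 2.5 ug/ml poly(dI-dC); 15 min compound preincubation; discontinuous kinetic read over 2 h at RT.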
FEN1 inh: blocks human flap endonuclease 1; P39748; Recombinant FEN1 flap cleavage, fluorescence, 15 min; Potency, µM (highest dose often 114 µM), for inactives: top-dose activity change, negative = inhibition, most hits filed as inhibitors; 390,000 compounds, 0.35% hits; also: nearly all actives have a fitted effect of over 65% in size
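Recombinant FEN1 (10 nM) was preincubated with pin-transferred compounds for 15 min at room temperature, then flap DNA substrate (50 nM final) was added. Plates were read at 0 and 15 min, and normalized concentration–response data were fitted to a four-parameter Hill equation.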
APE1 dye cs: DNA dye displacement counter-screen activity; shares compounds with APE1 inh-1; 480 compounds, 7% hits; DNA fluorescent dye displacement counterscreen, fluorescence; Potency, µM (titrated, usually from 28.5 µM), for the others: at the top dose activity change, negative = inhibition, actives largely listed as inhibitors;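 also: loss of thiazole orange fluorescence as the dye is displaced from duplex DNA; 0% = ThO with dsDNA and no compound and -100% = ThO without dsDNA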
Endo IV inh: counter-screen for APE1 inhibitors: inhibitors of E. coli endonuclease IV; shares compounds with APE1 inh-1; Potency, µM (highest dose often 27.1 µM), without a hit: top-dose activity change, negative = inhibition, most hits filed as inhibitors; E. coli Endo IV, fluorogenic AP-site DNA cleavage; 560 compounds, 4% hits;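 also: plate controls were uninhibited enzyme wells for no effect and no enzyme buffer wells for full effect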
APE1 inh-2: confirmation of inhibitors of human APE1 endonuclease; 750 compounds, 44% hits; Potency, µM (series often up to 57.1 µM), inactives show at the top dose activity change, negative = inhibition, actives largely listed as inhibitors; shares compounds with APE1 inh-1; purified APE1, fluorogenic abasic-site DNA cleavage; also: nearly all actives have a fitted effect of over 30% in size
APE1 FP: APE1 (human) DNA binding inhibition, fluorescence polarization; shares compounds with APE1 inh-1; Potency, µM (doses to about 28.5 µM), without a hit: top-dose activity, negative = inhibition, usual class: inhibitors; 480 compounds, 7% hits; APE1 binding to TAMRA-labelled double-stranded DNA, fluorescence polarization displacement
* hit, by the source's call; [ ] = another dose, or the depositor's remark. Calls follow the shape of the dose curve; as a rule, active = well fitted curve in the direction sought with a large enough effect; inconclusive = small, poorly fitted or top-dose-only effect, or another doubt; inactive = no such curve, though single readings can be large; an effect the other way counts as inactive or inconclusive. Unless noted, % is scaled to controls: 0 for no effect and ±100 for the full control effect; potency is read from the fitted curve at half-maximal effect.

Results for Cc1cc(C(=O)CSc2nnc(-c3ccncc3)n2-c2ccccc2)c(C)n1C ?
TDP1 block: -15%; BLM helicase inh: -13%; APE1 inh-1: -5%; RECQ1 inh: inconclusive; FEN1 inh: 1%

Results for O=C(CSc1nc2ccccc2[nH]1)NC1CCCC1 ?
TDP1 block: 45µM*; BLM helicase inh: -15%; APE1 inh-1: inconclusive; RECQ1 inh: -26%; FEN1 inh: -4%; APE1 inh-2: 40µM*

What do the screens show for `COc1ccc(OC)c2c(C)ccnc12`?
FEN1 inh: -7%

Results for Cn1cnnc1SCC(=O)Nc1nc(-c2ccccc2)cs1 ?
TDP1 block: 35µM*; BLM helicase inh: -22%; APE1 inh-1: inconclusive; RECQ1 inh: -4%; FEN1 inh: 0%; APE1 dye cs: -8%; Endo IV inh: -1%; APE1 inh-2: inconclusive; APE1 FP: 8%

Results for CSc1ccc(CCNC(=O)C(C)n2c(C)c3cnn(-c4ccccc4)c(=O)c3c2C)cc1 (configuration not stated) ?
TDP1 block: 8%; BLM helicase inh: 1%; FEN1 inh: 5%

How did O=C(O)/C(=C\c1ccc(Cl)cc1)c1ccc(S(=O)(=O)N2CCCC2)s1 do in these assays?
APE1 inh-1: -7%; FEN1 inh: 3%

How did COc1ccc(OCC(=O)OCCN2C(=O)c3ccccc3C2=O)cc1 do in these assays?
BLM helicase inh: -21%; APE1 inh-1: inconclusive; RECQ1 inh: -10%; FEN1 inh: -4%; APE1 dye cs: -9%; Endo IV inh: 4%; APE1 inh-2: inconclusive; APE1 FP: 8%

How did Cc1cccc(C)c1-n1c(SCC(=O)Nc2ccc(C(=O)O)cc2)nnc1-c1ccc([S+](=O)([O-])N2CCCC2)cc1 do in these assays?
APE1 inh-1: 24%

Results for COc1ccc(Nc2ncc(C(=O)Nc3ccc(F)cc3F)c3ccccc23)cc1 ?
TDP1 block: 9%; BLM helicase inh: -1%; FEN1 inh: 2%

How did COc1ccc(Nc2ccnc3ccccc23)cc1 do in these assays?
TDP1 block: 6%; BLM helicase inh: 0%; APE1 inh-1: 1%; RECQ1 inh: inactive; FEN1 inh: -22%

What do the screens show for `COc1cc(OC)c2c(-c3ccccc3)cc(=O)oc2c1C(CC(=O)N1CCN(c2ccccc2)CC1)c1ccc2c(c1)OCO2` (configuration not stated)?
TDP1 block: inconclusive; BLM helicase inh: -11%; APE1 inh-1: inconclusive; RECQ1 inh: inactive; APE1 dye cs: 2%; Endo IV inh: 0%; APE1 inh-2: 13µM*; APE1 FP: -43%

Results for Cc1ccccc1-c1nn[nH]n1 ?
TDP1 block: 1%; BLM helicase inh: -2%; APE1 inh-1: -3%; RECQ1 inh: -7%; FEN1 inh: 5%

What do the screens show for `COc1ccc(/C(C)=N/Nc2ccccc2Cl)c(O)c1`?
TDP1 block: 40µM*; BLM helicase inh: -5%; APE1 inh-1: inconclusive; RECQ1 inh: -10%; FEN1 inh: 15%; APE1 inh-2: inconclusive

What do the screens show for `Cc1ccccc1-c1ccc2ncnc(NCc3cccs3)c2c1`?
BLM helicase inh: -25%; APE1 inh-1: 7.1µM*; RECQ1 inh: inconclusive; APE1 dye cs: inconclusive; Endo IV inh: -96%[57.1 µM]; APE1 inh-2: 14µM*; APE1 FP: 46%[57.1 µM]

How did CCOC(=O)NC1(Nc2ccc(Cl)cn2)Oc2ccccc2O1 do in these assays?
BLM helicase inh: -7%; APE1 inh-1: 2.5µM*; RECQ1 inh: 22µM*; APE1 inh-2: -22%

What do the screens show for `O=C(O)c1cc(-c2ccc(/C=C3\NC(=O)N(c4ccccc4)C3=O)o2)ccc1Cl`?
TDP1 block: 8.9µM*; BLM helicase inh: 5%; APE1 inh-1: 25µM*; RECQ1 inh: 25µM*; FEN1 inh: inconclusive; APE1 inh-2: inconclusive

How did CCC1=NN2C(=N)/C(=C\c3cccn3-c3ccc(Cl)cc3)C(=O)N=C2S1 do in these assays?
TDP1 block: 2%; BLM helicase inh: -13%; APE1 inh-1: 1%; RECQ1 inh: -3%; FEN1 inh: -1%

What do the screens show for `O=C(CSc1nnc(SCc2cccc3ccccc23)s1)N/N=C/c1c[nH]c2ccccc12`?
TDP1 block: 3%; BLM helicase inh: -4%; APE1 inh-1: -4%; RECQ1 inh: -8%; FEN1 inh: 9%

How did Nc1ccc(S(=O)(=O)N2CCN(S(=O)(=O)c3ccc4c(c3)OCCO4)CC2)cc1 do in these assays?
TDP1 block: 0%

How did O=C(O)Cc1ccc(NC(=O)C2CC=CCC2C(=O)O)cc1 (configuration not stated) do in these assays?
TDP1 block: 45µM*; BLM helicase inh: -2%; APE1 inh-1: 20µM*; RECQ1 inh: -4%; APE1 inh-2: -36%

Results for O=C(Nc1ccc2nc(-c3cccs3)[nH]c2c1)c1cccs1 ?
TDP1 block: 0%; BLM helicase inh: 5%; APE1 inh-1: 18%; RECQ1 inh: inactive; FEN1 inh: -10%

Screening results from PubChem.
